Laboratory results: the supplement of paper PMC3545927
The list shows a part of the results. The true hit rate is not given.

Biological target: furin, P09958
Assay: furin cleavage Z-score vs untreated control; higher = more cleavage, active = 3.5 or more, inactive = 1 or less, 8 variable residues between constant flanks
In short: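 Furin-free reactions served as the baseline for the cleavage Z-score, which is the log read count lowess-adjusted and scaled by median absolute deviation. Counts came from released DNA, adapter-tagged by PCR and sequenced. Purified furin had cut 8-mer peptides fused to a cDNA oligonucleotide on magnetic beads during 7.5, 15 or 30 min at 1:10 enzyme:substrate.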
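Note: purified furin at 1:10 enzyme:substrate in 50 mM HEPES pH 7.5.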

Sequence of furin, P09958 (P09958 whole entry): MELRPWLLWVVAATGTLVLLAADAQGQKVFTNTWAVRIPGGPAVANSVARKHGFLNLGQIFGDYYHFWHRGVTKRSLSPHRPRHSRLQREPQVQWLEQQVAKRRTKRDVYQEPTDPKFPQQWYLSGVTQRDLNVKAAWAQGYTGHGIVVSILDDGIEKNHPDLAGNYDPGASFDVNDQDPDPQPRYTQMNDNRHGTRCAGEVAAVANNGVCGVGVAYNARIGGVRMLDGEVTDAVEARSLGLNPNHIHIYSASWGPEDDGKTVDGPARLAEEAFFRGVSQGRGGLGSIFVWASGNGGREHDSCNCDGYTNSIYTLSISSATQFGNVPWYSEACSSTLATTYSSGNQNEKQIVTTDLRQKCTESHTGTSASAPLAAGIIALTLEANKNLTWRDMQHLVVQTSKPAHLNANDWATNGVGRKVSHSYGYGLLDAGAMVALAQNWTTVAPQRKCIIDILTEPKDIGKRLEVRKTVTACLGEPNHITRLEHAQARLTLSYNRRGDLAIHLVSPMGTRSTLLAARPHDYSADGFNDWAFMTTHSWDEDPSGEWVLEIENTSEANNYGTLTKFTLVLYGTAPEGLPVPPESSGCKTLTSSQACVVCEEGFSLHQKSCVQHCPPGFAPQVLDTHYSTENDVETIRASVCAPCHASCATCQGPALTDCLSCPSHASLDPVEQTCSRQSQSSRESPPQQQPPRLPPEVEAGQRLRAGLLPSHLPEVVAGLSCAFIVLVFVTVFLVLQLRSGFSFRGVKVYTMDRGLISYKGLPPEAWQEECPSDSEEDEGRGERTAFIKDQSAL

Row | Sequence | furin cleavage Z-score (7.5 min) | furin cleavage Z-score (15 min) | furin cleavage Z-score (30 min)
1 | CATTPRSGSWAGNASASA [HC50] | 0.195 (inactive) | -0.703 (inactive) | -1.47 (inactive)
2 | CAQASLLKVPAGNASASA [HC612] | -0.764 (inactive) | -0.112 (inactive) | 0.0537 (inactive)
3 | CALLAPITAYAGNASASA [HC673] | -3.12 (inactive) | -1.42 (inactive) | -1.58 (inactive)
4 | CAEVARLRRGAGNASASA [FS-1122] | 0.497 (inactive) | 0.166 (inactive) | 1.11
5 | CAGYFRIRRGAGNASASA [FS-931] | 7.65 (active) | 7.42 (active) | 7.31 (active)
6 | CARVQRLRRGAGNASASA [FS-1076] | 6.03 (active) | 4.67 (active) | 4.95 (active)
7 | CARSERSVILAGNASASA [FS-2237] | -0.162 (inactive) | 0.495 (inactive) | -1.51 (inactive)
8 | CAHPQRKRRGAGNASASA [FS-538] | 8.91 (active) | 10.4 (active) | 7.34 (active)
9 | CARSERNRRGAGNASASA [FS-1406] | 12.7 (active) | 13.3 (active) | 9.9 (active)
10 | CALQVLDSHYAGNASASA [HC1399] | 0.634 (inactive) | 0.79 (inactive) | -1.28 (inactive)
11 | CALTPPHSAKAGNASASA [HC1416] | 0.524 (inactive) | 0.481 (inactive) | -0.0828 (inactive)
12 | CASTPCSPHLAGNASASA [HC2539] | 2.23 | -1.13 (inactive) | 0.314 (inactive)
13 | CALKGSSGGPAGNASASA [HC741] | -0.0654 (inactive) | -1.8 (inactive) | -2.14 (inactive)
14 | CAAKLVALGIAGNASASA [HC863] | 0.999 (inactive) | -2.69 (inactive) | 0.907 (inactive)
15 | CAHLVPVLRGAGNASASA [FS-595] | 0.989 (inactive) | -0.535 (inactive) | -1.61 (inactive)
16 | CAIKSRFGRGAGNASASA [FS-541] | 4.29 (active) | 4.38 (active) | 4.05 (active)
17 | CAICSRAARGAGNASASA [FS-1534] | -0.759 (inactive) | 0.0398 (inactive) | -0.381 (inactive)
18 | CAVFQRKRRGAGNASASA [FS-1578] | 12.4 (active) | 12.7 (active) | 9.42 (active)
19 | CARRGRTGRGAGNASASA [HC904] | -0.725 (inactive) | -0.224 (inactive) | -0.511 (inactive)
20 | CAFPMRGRRGAGNASASA [FS-1454] | -0.221 (inactive) | -0.337 (inactive) | 0.17 (inactive)
21 | CAYLHRVGRGAGNASASA [FS-390] | 3.96 (active) | 5.69 (active) | 4.8 (active)
22 | CAFSSRWGRGAGNASASA [FS-1523] | -2.35 (inactive) | 0.914 (inactive) | -0.211 (inactive)

Row | Sequence | furin cleavage Z-score (7.5 min) | furin cleavage Z-score (15 min) | furin cleavage Z-score (30 min)
23 | CAVFKRDAHGAGNASASA [FS-3215] | -0.773 (inactive) | -0.315 (inactive) | 1.52
24 | CAYLNRKRRGAGNASASA [FS-634] | 9.69 (active) | 11.9 (active) | 7.89 (active)
25 | CALGIGTVLDAGNASASA [HC824] | -0.583 (inactive) | 0.0553 (inactive) | -0.254 (inactive)
26 | CAVVCCSMFYAGNASASA [HC2067] | -1.42 (inactive) | 0.168 (inactive) | -1.67 (inactive)
27 | CAISYRFPRGAGNASASA [FS-37] | 4.87 (active) | 7.38 (active) | 6.94 (active)
28 | CARYFRKRRGAGNASASA [FS-960] | 10.2 (active) | 11.6 (active) | 9.02 (active)
29 | CAKKERRPRGAGNASASA [FS-671] | 1.59 | 2.08 | 0.765 (inactive)
30 | CAGAGNNTLHAGNASASA [HC447] | -0.871 (inactive) | 0.802 (inactive) | -0.559 (inactive)
31 | CADATYSRCGAGNASASA [HC456] | 0.156 (inactive) | 1.42 | 0.00204 (inactive)
32 | CAKVPCHRPSAGNASASA [HC2314] | 1.64 | 0.0197 (inactive) | 0.762 (inactive)
33 | CALGNIIMFAAGNASASA [HC1575] | -0.725 (inactive) | -1.13 (inactive) | -0.0117 (inactive)
34 | CARRSRLKRAAGNASASA [FS-496] | 11.4 (active) | 11.7 (active) | 8.87 (active)
35 | CARRVRCSGAAGNASASA [FS-2802] | -0.409 (inactive) | 0.495 (inactive) | 0.927 (inactive)
36 | CAAEQFKQKAAGNASASA [HC1023] | 0.841 (inactive) | 0.435 (inactive) | -1.43 (inactive)
37 | CALGRRTKRAAGNASASA [FS-50] | 9.24 (active) | 10.5 (active) | 6.44 (active)
38 | CAAEIRLKRAAGNASASA [FS-1442] | 9.68 (active) | 9.78 (active) | 8.4 (active)
39 | CARRSRCIRAAGNASASA [FS-1405] | 9.51 (active) | 10.1 (active) | 8.44 (active)
40 | CALGSRYKKAAGNASASA [FS-819] | -0.0568 (inactive) | -0.0472 (inactive) | -0.113 (inactive)
41 | CAAENRALRLAGNASASA [FS-113] | 0.559 (inactive) | -1.89 (inactive) | 1.32
42 | CAVCWTVYHGAGNASASA [HC699] | -0.241 (inactive) | 1.41 | -1.21 (inactive)
43 | CAEVVTSTPVAGNASASA [HC2239] | -0.71 (inactive) | -0.517 (inactive) | -0.991 (inactive)
44 | CATTPCSGVWAGNASASA [HC1910] | -0.00612 (inactive) | 1.65 | 0.601 (inactive)
